In all, about 5,500 compounds went through this assay and about 2,000 (36%) were called active. Roughly 18% stayed inconclusive and do not appear here. Cut-off read from the data, not from the text of the source: active = normalized growth mostly below about 0.91 (no sharp cut-off); inconclusive = no clear call, values can overlap the other calls; inactive = mostly above about 0.92. Some of the results follow.
Assay: chemical genetic growth profiling, strain panel (AID 1159580);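 note: tested at 20 µM; growth read once vehicle control cultures reached saturation at 30 °C; 1 = growth at the plate median or of vehicle wells; lower values mean less growth of the strain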
Details: growth OD
[1] = S. cerevisiae deletion strains, locus YAL013W, strain DEP1, stronger effect = lower value
[2] = S. cerevisiae deletion strains, locus YBR229C, strain ROT2, stronger effect = lower value
[3] = S. cerevisiae deletion strains, locus YDL101C, strain DUN1, stronger effect = lower value
[4] = S. cerevisiae deletion strains, locus YDR150W, strain NUM1, stronger effect = lower value
[5] = S. cerevisiae deletion strains, locus YEL061C, strain CIN8, stronger effect = lower value
[6] = S. cerevisiae deletion strains, locus YGR078C, strain PAC10, stronger effect = lower value
[7] = S. cerevisiae deletion strains, locus YHR030C, strain SLT2, stronger effect = lower value
[8] = S. cerevisiae deletion strains, locus YHR087W, strain rtc3, stronger effect = lower value
[9] = S. cerevisiae deletion strains, locus YJL187C, strain SWE1, stronger effect = lower value
[10] = S. cerevisiae deletion strains, locus YJR043C, strain POL32, stronger effect = lower value
[11] = S. cerevisiae deletion strains, locus YJR075W, strain HOC1, stronger effect = lower value
[12] = S. cerevisiae deletion strains, locus YLR039C, strain RIC1, stronger effect = lower value
[13] = S. cerevisiae deletion strains, locus YLR058C, strain SHM2 (second series), stronger effect = lower value
[14] = S. cerevisiae deletion strains, locus YLR085C, strain ARP6, stronger effect = lower value
[15] = S. cerevisiae deletion strains, locus YLR262C, strain YPT6, stronger effect = lower value
[16] = S. cerevisiae deletion strains, locus YML094W, strain GIM5, stronger effect = lower value
[17] = S. cerevisiae deletion strains, locus YMR219W, strain ESC1, stronger effect = lower value
[18] = S. cerevisiae deletion strains, locus YMR263W, strain SAP30, stronger effect = lower value
[19] = S. cerevisiae deletion strains, locus YNL153C, strain GIM3, stronger effect = lower value
[20] = S. cerevisiae deletion strains, locus YNL298W, strain CLA4 (second series), stronger effect = lower value
[21] = S. cerevisiae deletion strains, locus YNL322C, strain KRE1, stronger effect = lower value
[22] = S. cerevisiae deletion strains, locus YNR030W, strain Alg12, stronger effect = lower value
[23] = S. cerevisiae deletion strains, locus YPL055C, strain LGE1, stronger effect = lower value
[24] = S. cerevisiae deletion strains, locus YPL241C, strain CIN2, stronger effect = lower value
[25] = S. cerevisiae deletion strains, locus YPR135W, strain CTF4, stronger effect = lower value
[26] = S. cerevisiae strains, strain wild type, stronger effect = lower value

Measured: normalized growth

NC(N)=NC(N)=Nc1cc(C(F)(F)F)cc(C(F)(F)F)c1
inactive: [1] 1 | [2] 0.999 | [3] 0.992 | [4] 0.998 | [5] 1.02 | [6] 0.995 | [7] 0.983 | [8] 0.99 | [9] 1 | [10] 1.01 | [11] 0.977 | S. cerevisiae deletion strains, locus YKL190W, strain CNB1, stronger effect = lower value 1.01 | [12] 1.01 | [13] 1.01 | [14] 1.03 | [15] 1.01 | [16] 0.956 | [17] 1 | [18] 1.01 | S. cerevisiae deletion strains, locus YMR307W, strain GAS1, stronger effect = lower value 0.963 | [19] 0.993 | [20] 0.988 | [21] 0.987 | [22] 1.01 | [23] 0.999 | [24] 1.12 | [25] 1 | [26] 1.01

NC(=NS(=O)(=O)c1cc(C(F)(F)F)cc(C(F)(F)F)c1)c1cccs1
inactive: [1] 0.975 | [2] 0.977 | S. cerevisiae deletion strains, locus YCL061C, strain MRC1, stronger effect = lower value 0.996 | [3] 0.994 | S. cerevisiae deletion strains, locus YDL134C, strain PPH21, stronger effect = lower value 0.984 | [4] 0.969 | [5] 0.934 | [6] 0.963 | [7] 0.975 | [8] 1.01 | [9] 0.987 | [10] 0.957 | [13] 0.967 | [14] 0.928 | [16] 0.927 | [17] 0.982 | [18] 0.978 | S. cerevisiae deletion strains, locus YNL128W, strain TEP1, stronger effect = lower value 1 | [19] 0.991 | [20] 0.933 | [21] 0.977 | [22] 0.942 | S. cerevisiae deletion strains, locus YOL006C, strain TOP1, stronger effect = lower value 0.949 | [23] 0.9 | [24] 0.946 | [25] 0.877 | [26] 0.978
active: [11] 0.89 | [12] 0.561 | [15] 0.578

— PubChem BioAssay AID1159580 (chemical genetic matrix, 2015)
